Data taken from PubChem BioAssay.
“And” between values parts separate entries of the source, which are not always exact repeats. Identical values can stand only once. Records with an inconclusive call do not appear. The source made the active and inactive calls.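 How the source made its calls, unless noted: active means inhibition above the screen-wide mean plus 3 SD, about 51%; inactive means the rest.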

How the values were obtained:
[1] = rapamycin-like changes in RPL19A-GFP expression – cell-based, S. cerevisiae, multiplex flow cytometry, primary screen (AID 1862; in the data active means percent of DMSO control GFP below about 86%;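 further: lower values mimic rapamycin by blocking the RPL19A rise seen in DMSO cells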); conditions: S. cerevisiae RPL19A-GFP strain, flow cytometry fluorescence, 3 h; at 10 µM; stronger effect = lower value
[2] = TOR pathway GLN3 branch reporter MEP2-GFP changes – S. cerevisiae, multiplex flow cytometry, primary screen (AID 1867;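 active means GFP response, as percent of the DMSO control, above the screen-wide mean plus 3 SD, about 139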;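 further: median GFP channel fluorescence of barcode-gated MEP2-GFP cells measured by flow cytometry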); conditions: S. cerevisiae MEP2-GFP strain, 3 h, at 10 µM, stronger effect = higher value, 100% means same as DMSO wells
[3] = TOR pathway RTG branch CIT2 reporter changes – S. cerevisiae, GFP fusion, multiplex flow cytometry, primary screen (AID 1870;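 active means percent response above a set limit, the screen-wide mean plus 3 SD, cut at about 130% in these data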;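 further: barcoded CIT2-GFP strain pooled with four other GFP strains with rapamycin as positive control; median GFP fluorescence per well over plate mean of DMSO wells so 100% = DMSO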); conditions: S. cerevisiae CIT2-GFP expression, 3 h, at 10 µM, stronger effect = higher value
[4] = TOR pathway LAP4-GFP level changes – S. cerevisiae, multiplex flow cytometry, primary screen (AID 1873;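 active means GFP signal, as percent of the solvent control, above the screen mean plus 3 SD, about 149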); conditions: S. cerevisiae LAP4-GFP expression, 3 h, at 10 µM, stronger effect = higher value
[5] = yeast AGP1-GFP level changes, GLN3 branch – cell-based, multiplex flow cytometry, S. cerevisiae, primary screen (AID 1887;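 active means GFP signal above the screen-wide mean plus 3 SD, that is over about 124.5% of the solvent control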;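 further: AGP1-GFP fusion strain of S. cerevisiae within a five-strain barcoded multiplex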); conditions: 3 h, at 10 µM, stronger effect = higher value
[6] = reduced mouse 2C T cell binding to pMHC/ICAM-1 vesicles – MLPCN validation set, flow cytometry, LFA-1/ICAM-1 modulator project, pilot screen (AID 2523;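 active means response below a set limit, under 55% cells CD8-positive and vesicle-bound, and CD8 cells' 90th-percentile brightness under 279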;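 on vesicle binding response: mean PE anti-B7-1 fluorescence of CD8+ cells relative to row control; 100% = QL9-loaded vesicles with DMSO vehicle in the same plate row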); conditions: 2C mouse CD8+ T cells, at 7 µM, stronger effect = lower value; double positive events: measured here: CD8+/vesicle+ event percentage
[7] = biological target: Integrin beta-1 (Homo sapiens) + Integrin alpha-4 (Homo sapiens) (UniProt P13612+P05556); assay: alpha4beta1 integrin LIBS antibody binding reduction – U937 cells, HUTS-21 mAb, flow cytometry, validation set, VLA-4 allosteric modulator project, pilot screen (AID 2674;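 active means inhibition above 50%, about 3 SD of the validation set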;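 further: antibody binding induced by the VLA-4 ligand LDV present at three times its Kd; 0% = LDV ligand with antibody and no compound and 100% = antibody without LDV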); conditions: HUTS-21 LIBS mAb binding, at 6.7 µM, stronger effect = higher value, binding induced by LDV ligand
Sequence of Integrin beta-1 (Homo sapiens) + Integrin alpha-4 (Homo sapiens) (P05556 whole entry, looked up): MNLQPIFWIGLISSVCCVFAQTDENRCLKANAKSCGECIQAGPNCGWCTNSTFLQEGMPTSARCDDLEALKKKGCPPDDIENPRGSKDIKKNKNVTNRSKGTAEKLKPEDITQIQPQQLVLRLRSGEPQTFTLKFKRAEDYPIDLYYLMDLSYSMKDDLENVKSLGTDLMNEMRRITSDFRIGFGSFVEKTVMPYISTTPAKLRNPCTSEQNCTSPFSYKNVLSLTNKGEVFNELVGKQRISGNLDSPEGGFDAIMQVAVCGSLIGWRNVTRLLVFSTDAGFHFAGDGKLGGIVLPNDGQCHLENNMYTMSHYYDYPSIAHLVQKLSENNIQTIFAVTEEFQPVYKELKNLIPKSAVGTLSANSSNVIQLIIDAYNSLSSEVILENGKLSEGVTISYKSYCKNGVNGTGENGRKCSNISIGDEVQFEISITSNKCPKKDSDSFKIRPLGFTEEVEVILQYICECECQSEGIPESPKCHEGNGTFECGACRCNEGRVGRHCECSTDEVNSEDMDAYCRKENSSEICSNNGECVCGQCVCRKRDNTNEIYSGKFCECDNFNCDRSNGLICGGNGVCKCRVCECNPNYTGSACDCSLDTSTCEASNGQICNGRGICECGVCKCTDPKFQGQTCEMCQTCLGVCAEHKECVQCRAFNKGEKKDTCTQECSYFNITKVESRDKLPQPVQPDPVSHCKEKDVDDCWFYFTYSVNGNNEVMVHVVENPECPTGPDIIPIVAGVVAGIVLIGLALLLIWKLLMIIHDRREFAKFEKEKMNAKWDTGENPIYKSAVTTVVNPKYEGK
Sequence of Integrin beta-1 (Homo sapiens) + Integrin alpha-4 (Homo sapiens) (P13612 whole entry, looked up): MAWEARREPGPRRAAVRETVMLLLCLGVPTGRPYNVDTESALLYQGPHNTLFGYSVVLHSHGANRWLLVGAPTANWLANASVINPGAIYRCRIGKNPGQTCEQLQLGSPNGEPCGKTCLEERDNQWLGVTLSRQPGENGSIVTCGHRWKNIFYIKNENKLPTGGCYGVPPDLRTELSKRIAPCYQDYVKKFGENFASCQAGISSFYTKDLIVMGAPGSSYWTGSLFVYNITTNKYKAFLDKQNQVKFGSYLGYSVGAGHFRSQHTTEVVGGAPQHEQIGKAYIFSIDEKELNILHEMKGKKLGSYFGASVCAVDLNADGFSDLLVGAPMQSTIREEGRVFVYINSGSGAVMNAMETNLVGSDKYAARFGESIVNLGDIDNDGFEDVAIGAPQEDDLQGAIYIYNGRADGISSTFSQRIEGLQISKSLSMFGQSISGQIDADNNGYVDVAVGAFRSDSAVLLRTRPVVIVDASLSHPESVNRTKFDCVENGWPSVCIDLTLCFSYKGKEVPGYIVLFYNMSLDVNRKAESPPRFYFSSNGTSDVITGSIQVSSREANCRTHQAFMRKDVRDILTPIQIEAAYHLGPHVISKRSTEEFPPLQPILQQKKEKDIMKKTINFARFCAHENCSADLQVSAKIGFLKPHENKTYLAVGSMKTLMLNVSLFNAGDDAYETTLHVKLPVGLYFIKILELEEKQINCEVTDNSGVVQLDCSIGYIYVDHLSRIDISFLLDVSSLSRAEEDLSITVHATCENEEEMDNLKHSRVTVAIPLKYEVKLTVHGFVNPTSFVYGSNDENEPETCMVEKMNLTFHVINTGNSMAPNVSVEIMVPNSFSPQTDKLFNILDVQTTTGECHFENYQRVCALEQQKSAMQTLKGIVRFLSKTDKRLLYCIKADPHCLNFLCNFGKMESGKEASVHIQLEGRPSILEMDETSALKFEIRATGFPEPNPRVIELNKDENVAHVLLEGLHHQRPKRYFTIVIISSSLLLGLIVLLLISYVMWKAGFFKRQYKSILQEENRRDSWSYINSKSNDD

[8] = calorie-restriction mimetic ROS inhibitors, yeast – validation compound set, pilot screen (AID 2706;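 active means superoxide response below 65% of plate, a cut near 3 SD across the whole screen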;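 further: yeast exposed to compound for one week at 30 degrees C before staining; 100% = mean of all compound wells on the same plate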); conditions: S. cerevisiae aging, superoxide DHE fluorescence; at 10 µM; stronger effect = lower value
[9] = biological target: Beta-adrenergic receptor kinase 1 (Homo sapiens) (UniProt P25098); assay: GRK2 binders displacing RNA aptamer, biochemical, validation, human GRK2, bead flow cytometry (AID 488806;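 active means aptamer binding inhibition above 30%, about 3 SD of noise from non-fluorescent compounds; inactive means inhibition at or below 30%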); conditions: bead-bound GRK2, FAM-aptamer displacement, at 10 µM, stronger effect = higher value
Sequence of Beta-adrenergic receptor kinase 1 (Homo sapiens) (P25098 whole entry, looked up): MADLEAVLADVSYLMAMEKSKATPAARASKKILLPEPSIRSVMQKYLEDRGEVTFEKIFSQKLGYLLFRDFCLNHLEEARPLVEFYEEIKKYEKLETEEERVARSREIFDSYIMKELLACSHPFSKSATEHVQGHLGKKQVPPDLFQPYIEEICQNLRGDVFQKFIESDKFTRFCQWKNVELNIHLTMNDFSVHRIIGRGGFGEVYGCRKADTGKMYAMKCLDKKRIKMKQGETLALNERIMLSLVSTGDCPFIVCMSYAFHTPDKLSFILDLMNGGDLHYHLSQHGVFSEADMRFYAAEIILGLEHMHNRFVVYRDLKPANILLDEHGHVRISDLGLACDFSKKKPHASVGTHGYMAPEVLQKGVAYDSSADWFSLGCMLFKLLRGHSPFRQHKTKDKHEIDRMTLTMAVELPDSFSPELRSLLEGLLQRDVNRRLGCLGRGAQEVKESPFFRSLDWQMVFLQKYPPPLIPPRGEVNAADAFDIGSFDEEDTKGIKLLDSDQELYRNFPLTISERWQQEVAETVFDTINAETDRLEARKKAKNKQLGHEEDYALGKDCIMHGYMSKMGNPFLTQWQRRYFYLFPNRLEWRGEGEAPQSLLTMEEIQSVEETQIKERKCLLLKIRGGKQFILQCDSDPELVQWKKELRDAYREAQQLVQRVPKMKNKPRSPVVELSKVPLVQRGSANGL

[10] = biological target: Beta-2 adrenergic receptor (Homo sapiens) (UniProt P07550); assay: agonist-induced loss of surface beta2AR – cell-based, FAP fluorogen, flow cytometry, validation set, pilot screen (AID 504459;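 active means percent response above 42, roughly 3 SD of non-fluorescent test compounds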;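 further: agonist-driven loss of surface beta2AR via internalization measured by FAP dye flow cytometry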); conditions: Am2.2-beta2AR cells, at 10 µM, stronger effect = higher value
Sequence of Beta-2 adrenergic receptor (Homo sapiens) (P07550 whole entry, looked up): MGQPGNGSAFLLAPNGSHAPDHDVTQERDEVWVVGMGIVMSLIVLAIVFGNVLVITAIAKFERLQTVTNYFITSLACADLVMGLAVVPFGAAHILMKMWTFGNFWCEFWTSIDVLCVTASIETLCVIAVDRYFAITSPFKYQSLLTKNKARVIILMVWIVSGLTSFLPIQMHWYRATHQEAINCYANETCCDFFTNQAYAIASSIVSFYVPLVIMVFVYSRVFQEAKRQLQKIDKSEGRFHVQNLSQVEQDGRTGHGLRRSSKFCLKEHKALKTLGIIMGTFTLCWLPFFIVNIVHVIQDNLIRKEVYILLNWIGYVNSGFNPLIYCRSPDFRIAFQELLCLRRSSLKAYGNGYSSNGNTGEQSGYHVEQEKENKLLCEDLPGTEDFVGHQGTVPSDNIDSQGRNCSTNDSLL

[11] = biological target: AP-2 complex subunit beta (Homo sapiens) (UniProt P63010); assay: beta-arrestin/AP2 interaction blockers – biochemical, validation set, GST-AP2 beads, flow cytometry, pilot screen (AID 504541;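 active means inhibition above 54%, about 3 SD of non-fluorescent compounds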;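 further: AP2 carries R879A mutation and is captured from E. coli lysate; bead-bound FITC arrestin peptide fluorescence measuring arrestin peptide binding to AP2; 0% = DMSO wells and 100% = excess unlabeled arrestin peptide control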); conditions: FITC arrestin peptide, at 10 µM, stronger effect = higher value, AP2 beta2 appendage fragment, R879A mutant
Sequence of AP-2 complex subunit beta (Homo sapiens) (P63010 whole entry, looked up, the tested form may be a part, one chain of several): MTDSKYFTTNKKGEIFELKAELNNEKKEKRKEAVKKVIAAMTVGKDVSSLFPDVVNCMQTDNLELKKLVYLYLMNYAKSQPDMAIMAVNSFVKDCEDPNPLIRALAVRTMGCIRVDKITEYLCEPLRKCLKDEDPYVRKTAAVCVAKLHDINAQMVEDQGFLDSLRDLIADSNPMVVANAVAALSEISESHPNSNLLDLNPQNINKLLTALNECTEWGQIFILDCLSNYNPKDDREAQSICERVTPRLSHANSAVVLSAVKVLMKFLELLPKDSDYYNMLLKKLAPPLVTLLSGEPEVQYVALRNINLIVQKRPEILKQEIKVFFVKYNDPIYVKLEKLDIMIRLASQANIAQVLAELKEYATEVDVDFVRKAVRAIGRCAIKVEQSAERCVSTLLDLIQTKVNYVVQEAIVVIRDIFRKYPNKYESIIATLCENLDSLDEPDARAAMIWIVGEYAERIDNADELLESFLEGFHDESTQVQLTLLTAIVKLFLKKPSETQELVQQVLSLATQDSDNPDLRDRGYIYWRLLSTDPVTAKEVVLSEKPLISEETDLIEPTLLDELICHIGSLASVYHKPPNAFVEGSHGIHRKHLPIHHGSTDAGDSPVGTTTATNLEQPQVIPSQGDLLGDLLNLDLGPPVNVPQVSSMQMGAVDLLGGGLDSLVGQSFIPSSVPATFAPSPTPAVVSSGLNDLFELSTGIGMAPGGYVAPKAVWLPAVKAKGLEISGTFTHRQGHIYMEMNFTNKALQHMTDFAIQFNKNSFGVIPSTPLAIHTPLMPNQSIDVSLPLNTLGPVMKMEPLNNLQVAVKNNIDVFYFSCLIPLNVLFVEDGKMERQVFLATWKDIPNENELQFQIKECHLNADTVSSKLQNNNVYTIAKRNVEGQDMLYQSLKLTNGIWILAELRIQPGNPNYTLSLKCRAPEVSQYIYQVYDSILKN

[12] = cytosolic pH regulators acting via V-ATPase – S. cerevisiae, pHLuorin, HTS validation (AID 504600; in the data active means response above about 15%;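 further: plate controls were DMSO for no effect and reference compound for full effect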); conditions: V-ATPase proton transport, at 10 µM, stronger effect = higher value
[13] = test system: anti-desmoglein-3 scFv antibody binding to human DSG3; assay: blockers of pathogenic pemphigus antibody–desmoglein-3 binding – biochemical, validation compound set, bead-based, flow cytometry, pilot screen (AID 588368;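 active means binding below the plate cutoff, the plate median minus 3 SD, with a reading above zero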;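 further: signal is the median channel fluorescence of bead-bound GFP antibody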); conditions: Protein G beads, DSG3-Fc, scFv-GFP binding, at 10 µM, stronger effect = lower value
[14] = Nile Red efflux blockade in pump-expressing yeast – validation compound set, multiplex, phenotypic, pilot screen (AID 588506;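 active means efflux inhibition above 0.42, the validation set average plus 4 SD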;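 further: Nile Red retained in cells so higher fluorescence means more efflux inhibition; 0 = negative control wells and 1 = enniatin B 25 µM full block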); conditions: S. cerevisiae pump-expressing triplex, Nile Red efflux flow cytometry; at 10 µM; stronger effect = higher value; the pumps come from Candida albicans
[15] = biological target: ATP-binding cassette sub-family B member 6 (Homo sapiens) (UniProt Q9NP58); assay: blockers of ABCB6-driven porphyrin uptake – K562-ABCB6 cells, flow cytometry, validation set, pilot screen (AID 588550); conditions: K562-ABCB6 porphyrin accumulation, 1 h, at 10 µM, stronger effect = higher value;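 further: 0% = DMSO wells and 100% = benzethonium chloride 70 µM positive control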
Sequence of ATP-binding cassette sub-family B member 6 (Homo sapiens) (Q9NP58 whole entry, looked up): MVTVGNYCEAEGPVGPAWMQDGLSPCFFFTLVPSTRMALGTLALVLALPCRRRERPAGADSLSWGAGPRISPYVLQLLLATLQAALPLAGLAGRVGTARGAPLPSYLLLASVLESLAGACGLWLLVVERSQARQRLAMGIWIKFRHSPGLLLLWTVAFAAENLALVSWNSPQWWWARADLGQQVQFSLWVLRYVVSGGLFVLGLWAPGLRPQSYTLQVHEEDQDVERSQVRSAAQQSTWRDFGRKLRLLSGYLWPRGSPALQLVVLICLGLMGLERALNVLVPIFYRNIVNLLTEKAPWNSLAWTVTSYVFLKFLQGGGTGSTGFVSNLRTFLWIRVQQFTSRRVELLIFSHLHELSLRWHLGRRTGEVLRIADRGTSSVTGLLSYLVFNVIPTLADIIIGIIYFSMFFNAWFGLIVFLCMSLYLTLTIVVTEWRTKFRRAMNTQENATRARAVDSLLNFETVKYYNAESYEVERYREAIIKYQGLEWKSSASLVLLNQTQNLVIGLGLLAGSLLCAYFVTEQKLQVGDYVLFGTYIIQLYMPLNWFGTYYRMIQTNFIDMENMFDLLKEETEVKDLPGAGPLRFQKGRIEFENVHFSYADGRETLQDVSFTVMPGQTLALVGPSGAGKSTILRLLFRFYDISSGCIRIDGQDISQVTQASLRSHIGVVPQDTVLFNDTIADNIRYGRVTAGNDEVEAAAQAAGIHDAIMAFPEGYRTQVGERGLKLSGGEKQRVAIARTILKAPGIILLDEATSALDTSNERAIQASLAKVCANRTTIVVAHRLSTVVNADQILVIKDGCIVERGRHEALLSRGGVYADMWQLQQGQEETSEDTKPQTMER

[16] = AML differentiation inducers, ER-HoxA9 marrow cells – cell-based, GFP/MAC1 double positive, flow cytometry, validation set, primary screen (AID 588685;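 active means differentiation response of at least 50%, scaled between solvent and reference control, from cells with both markers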;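 further: compound exposure lasts four days before antibody staining and flow analysis; 0% = DMSO wells and 100% = 5 µM fulvestrant positive control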); conditions: stronger effect = higher value, normalized: vehicle 0, fulvestrant 100

Cc1ccc2ncnc(NCCCCCC(=O)O)c2c1
64.6%: double positive events [6]
inactive: percent of DMSO control GFP [1] 105% | GFP response vs DMSO [2] 103% | percent response of DMSO control [3] 105% | GFP response vs DMSO [4] 106% | GFP response, % of DMSO [5] 108% | vesicle binding response [6] 130% | inhibition [7] 8.29% | superoxide response (% of plate) [8] 114% | aptamer binding inhibition [9] -1% | response [10] 0.4% | inhibition [11] 13.1% | response [12] 5.01% | binding (% of control) [13] 101% | efflux inhibition (fraction of control) [14] 0.135 | inhibition [15] 4% | differentiation response [16] -14.8%

CCCN(CCC)C(=O)C(CCC(=O)O)NC(=O)c1ccccc1 (stereo not drawn)
inactive: percent of DMSO control GFP [1] 98.8% | GFP response vs DMSO [2] 109% | percent response of DMSO control [3] 95.4% | GFP response vs DMSO [4] 92% | GFP response, % of DMSO [5] 94.5% | vesicle binding response [6] 977% | inhibition [7] 7.85% | superoxide response (% of plate) [8] 94.3% | aptamer binding inhibition [9] 7% | response [10] -4.18% | inhibition [11] -5.39% | response [12] -4.29% | binding (% of control) [13] 99.8% | efflux inhibition (fraction of control) [14] -0.2 | inhibition [15] -8% | differentiation response [16] 6.11%
59.4%: double positive events [6]

COc1ccc(C(=O)Oc2ccc3c(C)cc(=O)oc3c2C(C)=O)cc1
inactive: percent of DMSO control GFP [1] 104% | GFP response vs DMSO [2] 103% | percent response of DMSO control [3] 108% | GFP response vs DMSO [4] 105% | GFP response, % of DMSO [5] 106% | vesicle binding response [6] 123% | inhibition [7] -5.11% | superoxide response (% of plate) [8] 103% | aptamer binding inhibition [9] -1% | response [10] 2.26% | inhibition [11] 5.55% | response [12] -3.4% | binding (% of control) [13] 107% | efflux inhibition (fraction of control) [14] 0.12 | inhibition [15] 14% | differentiation response [16] -19.2%
61.4%: double positive events [6]

CCOC(=O)C1CCCN(Cc2nc(Cc3cccc(F)c3)no2)C1 (stereo not drawn)
inactive: percent of DMSO control GFP [1] 99.1% | GFP response vs DMSO [2] 92.6% | percent response of DMSO control [3] 92.4% | GFP response vs DMSO [4] 94.8% | GFP response, % of DMSO [5] 87.2% | vesicle binding response [6] 172% | inhibition [7] 5.61% | superoxide response (% of plate) [8] 90.5% | aptamer binding inhibition [9] -1% | response [10] 20.7% | inhibition [11] 3.77% | response [12] -3.88% | binding (% of control) [13] 106% | efflux inhibition (fraction of control) [14] 0.1 | inhibition [15] 10% | differentiation response [16] 8.59%
58.5%: double positive events [6]

COc1cc(C)nc(-n2nc(C)cc2OC)n1
active: response [12] 48.8%
inactive: percent of DMSO control GFP [1] 101% | GFP response vs DMSO [2] 103% | percent response of DMSO control [3] 96.6% | GFP response vs DMSO [4] 92.7% | GFP response, % of DMSO [5] 102% | vesicle binding response [6] 5320% | inhibition [7] -12.9% | superoxide response (% of plate) [8] 88.7% | aptamer binding inhibition [9] 1% | response [10] -8.04% | inhibition [11] 2.91% | binding (% of control) [13] 95.9% | efflux inhibition (fraction of control) [14] 0.02 | inhibition [15] 2% | differentiation response [16] 8.06%
61.8%: double positive events [6]

CCC(C)NCCOc1ccc(C(C)(C)c2ccccc2)cc1 (stereo not drawn)
61.9%: double positive events [6]
inactive: percent of DMSO control GFP [1] 107% | GFP response vs DMSO [2] 99.3% | percent response of DMSO control [3] 104% | GFP response vs DMSO [4] 94% | GFP response, % of DMSO [5] 103% | vesicle binding response [6] 181% | inhibition [7] -5.64% | superoxide response (% of plate) [8] 97.5% | aptamer binding inhibition [9] -5% | response [10] 17.1% | inhibition [11] -12.2% | response [12] -2.14% | binding (% of control) [13] 106% | efflux inhibition (fraction of control) [14] -0.01 | inhibition [15] -5% | differentiation response [16] 9.04%

CCCCOc1cc(C(=O)NCCN(CC)CC)c2ccccc2n1
48.4% and 71.1%: double positive events [6]
inactive: percent of DMSO control GFP [1] 94.8% | GFP response vs DMSO [2] 128% | percent response of DMSO control [3] 106% | GFP response vs DMSO [4] 79.8% | GFP response, % of DMSO [5] 92.8% | vesicle binding response [6] 187% and 185% | inhibition [7] 13.8% and 14.2% | superoxide response (% of plate) [8] 88.6% and 105% | aptamer binding inhibition [9] -2% and -3% | response [10] -3.62% | inhibition [11] -5.17% and -1.67% | response [12] -31% and -1.46% | binding (% of control) [13] 145% and 101% | efflux inhibition (fraction of control) [14] 0.03 and 0.09 | inhibition [15] 11% and 10% | differentiation response [16] 7.87% and 9.01%

O=C(O)c1cc2cc(F)ccc2[nH]1
inactive: percent of DMSO control GFP [1] 101% | GFP response vs DMSO [2] 101% | percent response of DMSO control [3] 105% | GFP response vs DMSO [4] 98.6% | GFP response, % of DMSO [5] 102% | vesicle binding response [6] 894% | inhibition [7] -15% | superoxide response (% of plate) [8] 113% | aptamer binding inhibition [9] 3% | response [10] 0.15% | inhibition [11] 8.62% | response [12] 1.32% | binding (% of control) [13] 97.2% | efflux inhibition (fraction of control) [14] -0.14 | inhibition [15] 14% | differentiation response [16] -1.71%
64.7%: double positive events [6]

CC(C)=CCCC1=CCC2C(=O)NNC(=O)C2C1 (stereo not drawn)
50.6%: double positive events [6]
inactive: percent of DMSO control GFP [1] 98.8% | GFP response vs DMSO [2] 101% | percent response of DMSO control [3] 110% | GFP response vs DMSO [4] 99.9% | GFP response, % of DMSO [5] 99.5% | inhibition [7] -3.16% | superoxide response (% of plate) [8] 104% | aptamer binding inhibition [9] 3% | response [10] -19.2% | inhibition [11] -0.62% | binding (% of control) [13] 103% | efflux inhibition (fraction of control) [14] -0.1 | inhibition [15] 4% | differentiation response [16] -10.4%
active: vesicle binding response [6] 61.5% | response [12] 51.2%
